Columns and labels:
Assay in all cases: PBM binding z-score (relative to random genomic background probes); higher = stronger binding; sequences stand for … in GC…GCGATTGACAGCGTAGAATGAAGG
[1] = system: PPARg:RXRa IVT, anti-PPARg (NR concentration 270 nM, RXRa partner concentration 90 nM)
Method in brief: (§1)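 For binding z-scores, the reference was random background probes on custom Agilent 4×180K protein-binding microarrays. These arrays were incubated 1 h with ligand-free nuclear receptor dimers in PBS pH 7.4, 2% milk, 0.02% Triton X-100, 1 mM DTT, 0.2 mg/mL BSA and 0.4 mg/ml salmon testes DNA. Fluorescence was scanned after antibody detection of each partner (one per run) and regression-normalized.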

[2] = system: PPARg DBDmut:RXRa IVT, anti-PPARg (DBD mutation: PPARg1 K132A/R137A, NR concentration 270 nM, RXRa partner concentration 90 nM)
Method in brief: as §1

[3] = system: PPARg DBDmut IVT, anti-PPARg (DBD mutation: PPARg1 K132A/R137A, NR concentration 270 nM)
Method in brief: as §1

[4] = system: PPARg homodimer (NR concentration 180 nM)
Method in brief: as §1

[5] = system: PXR:RXRa (NR concentration 270 nM, RXRa partner concentration 90 nM)
Method in brief: as §1

[6] = system: PXR homodimer (NR concentration 270 nM)
Method in brief: as §1

[7] = system: RARa:RXR (NR concentration 270 nM, RXRa partner concentration 90 nM)
Method in brief: as §1

[8] = system: RARa homodimer (NR concentration 270 nM)
Method in brief: as §1

[9] = system: RARb:RXRa (NR concentration 270 nM, RXRa partner concentration 90 nM)
Method in brief: as §1

[10] = system: RARb homodimer (NR concentration 270 nM)
Method in brief: as §1

[11] = system: RARg:RXRa (NR concentration 270 nM, RXRa partner concentration 90 nM)
Method in brief: as §1

[12] = system: RARg homodimer (NR concentration 270 nM)
Method in brief: as §1

[13] = system: RXRa DBDmut IVT, anti-RXR (DBD mutation: RXRa K156A/R161A, NR concentration 90 nM)
Method in brief: as §1

[14] = system: RXRa homodimer (NR concentration 180 nM)
Method in brief: as §1

[15] = system: THRa:RXRa (NR concentration 90 nM, RXRa partner concentration 90 nM)
Method in brief: as §1

[16] = system: THRa homodimer (NR concentration 90 nM)
Method in brief: as §1

[17] = system: VDR homodimer (NR concentration 270 nM)
Method in brief: as §1

Sequence	PBM binding z-score [1]	PBM binding z-score [2]	PBM binding z-score [3]	PBM binding z-score [4]	PBM binding z-score [5]	PBM binding z-score [6]	PBM binding z-score [7]	PBM binding z-score [8]	PBM binding z-score [9]	PBM binding z-score [10]	PBM binding z-score [11]	PBM binding z-score [12]	PBM binding z-score [13]	PBM binding z-score [14]	PBM binding z-score [15]	PBM binding z-score [16]	PBM binding z-score [17]
TAGCCTAGGTCATGCGGGCCAATATAGTGTCGGC	2.94	-0.152	-0.18	0.69	1.64	-0.334	2.13	-0.396	3.67	3.15	3.98	4.36	0.554	3.1	3.14	0.979	0.902
TTGCCTAGGTCATTGGGCCAGTATAGTACGCATC	3.83	0.969	-0.224	0.621	1.67	-0.193	2.13	-0.65	3.79	2.92	3.73	4.22	1.9	2.8	2.89	1.05	1.14
CGTCCAAGGTCGAAGGTCAGTGAAGAGATGACGG	2.36	-0.273	-0.43	1.19	3.61	0.105	5.45	0.117	3.98	3.62	4.83	4.64	1.82	6.09	3.04	0.66	1.14
AGAATGGGGTTACCAAAGATCAGGGAAACGCTTG	4.08	1.57	1.15	1.96	3.04	0.0687	3.76	-0.368	2.18	1.08	2.9	1.43	1.25	4.79	3.07	0.513	0.217
TAGCCTAGGTTATGGGCCAGTATACCACGCGAAC	0.996	-0.249	-0.26	0.0998	-0.0911	-0.214	0.27	-0.107	0.734	0.24	0.379	0.719	-0.976	0.432	0.373	-0.271	-0.399
TCTCGGAGGACACAAAGGTCAGAGCTTTCCAGAG	2.39	-0.467	-0.672	2.65	4.46	3.76	4.59	1.37	4.22	4.77	4.8	5.32	0.957	4.32	3.45	0.913	2.06
GCTGCTAGGTCAACTGATGGCCAGCTAAAGCTCG	4.14	-0.855	-0.449	1.12	1.1	-0.837	1.88	-0.722	4.23	3.32	4.59	5.33	1.01	2.75	2.89	0.674	-0.329
TATAAAGGGTCAAAGGCCAGAGTACGAATGTCGA	4.93	2.86	2.33	3.29	4.36	0.699	5.99	1.64	5.27	4.32	6.39	6.63	3.06	7.08	3.11	-0.348	2.46
CCTTACGGGTCACTCCAGGTTATATCATCGGAGT	3.56	0.671	-0.354	1.62	5.16	0.444	3.62	0.321	3.69	3.31	4.35	4.43	1.46	4.17	5.19	0.814	1.49
GATACAGGGTCGGCTAGAGGCCAGAGTATGGAAA	-0.134	-0.784	-0.716	0.88	0.712	-0.222	1.39	-0.471	1.56	1.32	4.14	1.5	-0.0719	1.49	1.22	-0.62	0.35
CGTTCAAGGTCAAAGGTCAGTGAAGAGATGACGG	6.57	2.57	1.79	6.36	7.19	3.57	8.99	5.48	5.89	5.42	8.78	8.73	4.53	10.3	5.04	3.34	3.81
ATATGTAGGTTAAGCGTCATTCAGGTTGGTTCGC	7.49	1.71	1.99	1.04	0.685	-0.178	0.705	0.512	1.17	0.88	0.863	0.763	0.559	1.15	0.543	0.263	0.378
TCTAGTTGGTCACGGAGGTCCCACACGACGGGTA	2.31	0.993	1.03	0.373	0.138	-0.319	0.243	0.299	1.57	1.32	1.02	1.61	0.484	0.931	0.42	0.108	-0.235
ATATGTAGGTTAGCTGGGGTCCTTCAGACTAGGC	5.77	1.74	2.65	1.13	1.33	0.206	2.3	0.538	0.851	0.736	0.698	0.529	0.183	0.692	3.45	0.268	0.249
ACTCGGTGGACAAAGGTCAGAGCTACGCCAGTGA	3.04	-0.478	-0.742	2	3.37	-0.0874	4.02	0.366	3.96	4.06	4.58	4.49	0.0487	4.44	2.45	-0.204	0.332
CCTACTGGGCCATTCAGAGGTCAATGATCATATG	4.62	0.0847	-0.339	1.92	3.89	0.827	3.93	0.374	3.42	4.28	4.55	3.43	0.406	3.05	2.97	1.32	1.44

Sequence	PBM binding z-score [1]	PBM binding z-score [2]	PBM binding z-score [3]	PBM binding z-score [4]	PBM binding z-score [5]	PBM binding z-score [6]	PBM binding z-score [7]	PBM binding z-score [8]	PBM binding z-score [9]	PBM binding z-score [10]	PBM binding z-score [11]	PBM binding z-score [12]	PBM binding z-score [13]	PBM binding z-score [14]	PBM binding z-score [15]	PBM binding z-score [16]	PBM binding z-score [17]
TAGCCTAGGTCATGCGGGACAGTATAGTGTCGGC	3.2	0.574	0.484	1.45	1.82	-0.102	2.58	-0.0247	3.72	2.99	3.95	4.49	0.879	3.05	3.04	0.939	1.16
ACTCGGAGGACAAAGGTCAGGGCTACGCCAGTGA	3.76	0.115	-0.434	4.95	4.18	0.463	5.81	1.53	4.69	4.65	6.45	5.95	0.934	6.71	3.63	1.02	1.33
CGTACAAGGTCAAAGGTCAGTGAAGAGATGACGG	7.09	2.61	3.6	5.49	7.22	2.17	9.15	4.68	5.95	5.35	8.95	8.28	4.22	10.5	4.71	2.58	4.13
ATCTCTAGGTTAAGATAGTTCAGTGAATGCAAAT	3.25	1.33	1.32	1.36	3.05	0.756	1.53	2.08	2.01	1.9	1.73	1.87	0.534	1.14	1.81	0.578	0.933
TAGCCTAGGTCATGCGGCCCAGTATAGTGTCGGC	2.78	-0.45	-0.404	0.605	1.27	-0.926	2.1	-0.495	3.72	2.78	3.79	4.07	0.176	2.87	2.89	0.868	0.276
CCTAGTGGGCCAAGGTCATTGATCAGTCAAAGCA	4.38	-0.821	-0.95	2.36	3.66	1.8	3.56	0.113	3.36	3.28	3.74	3.3	1.05	3.2	3.45	2.05	2.91
AGAATGAGGTTACTAAAGATCAGGGAAACGCTTG	2.84	0.939	0.661	0.271	0.942	0.152	1.21	0.392	1.51	0.777	1.61	1.25	0.94	1.59	2.19	0.398	0.00246
ATCGAAAGGTCCAAGGTGAGTATACCCACCCGAA	0.666	0.0343	0.185	0.369	0.0935	-0.107	0.511	0.706	1.49	0.938	0.919	1.08	0.0908	0.853	1.35	0.653	0.214
TATCAAAGTTCAAAGGTAACGTAAGTATCCACAC	2.37	1.61	1.66	2.55	5.83	4.87	6.67	2.48	5.07	3.91	6.25	6.03	4.5	7.49	3.56	0.168	4.2
CCTACTGGGCCAAAAAGGTCATTGATGCCGATAA	3.76	-0.582	-0.854	3.07	4.63	3.96	4.97	0.857	3.97	4.43	4.72	4.42	0.661	5.23	3.12	0.474	2.01
ATCGAAAGGTCGAAGGTGCGTATACCCACCCGAA	1.39	0.552	0.658	0.794	2.17	-0.19	3.01	0.303	3.68	2.42	3.93	3.91	1.37	4.23	1.66	-0.362	0.858
AGAATGAGGTTACCAAAGTTCAGGGAAACGCTTG	4.09	0.616	0.161	1.31	6.02	3.03	3.93	0.38	3.81	3.93	4.44	3.52	1.62	4.3	4.02	0.878	2.32
TAGCCTAGGTCATTCAGGGGCCACTATAGAAAGC	3.19	0.203	-0.136	2.11	3.08	-0.109	4.13	0.262	4.11	3.28	6.46	4.76	1.94	3.21	3.89	1.05	1.92
GCTAGTTGGTCAGTAAAATGTCACACACCGGTCG	0.672	0.0763	-0.339	1.21	-0.0576	0.0723	0.0348	0.262	0.995	1.43	0.584	0.697	0.121	0.272	-0.216	-0.123	0.162
CGAACTAGGTCGTCCAGGACAGTGAATACATTGA	4.97	0.213	0.237	-0.545	0.256	-0.263	0.281	-0.365	1.14	0.392	0.869	1.08	1.02	0.72	2.27	0.874	0.591
CCTCGGAGGACAACAGGAGGTCATAGCTGCCAGA	0.613	-0.597	-1.12	1.63	3.72	1.1	3.52	0.48	2.93	3.71	3.93	3.78	1.1	3.09	3.58	1.5	2.44

Reference: the supplement of paper PMC6555819
